MRP reversal: compounds reversing MRP-mediated drug resistance; differential viability (reversal), % at 10 µM; AID 602; 85,000 compounds, 0.04% hits; H69AR cells + 2 uM doxorubicin, CellTiter-Glo, 72 h;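 active = viability drop by adding the cancer drug above about 55%, with treated viability meeting a 40% cutoff, limit read from the data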;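 also: viability without doxorubicin minus viability with 2 µM doxorubicin for each compound; larger differential means the compound sensitizes cells more to doxorubicin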
MRP-1 activ: activators of MRP-1; H69AR cells + doxorubicin, viability rescue, CellTiter-Glo; viability increase, % at 10 µM; 140,000 compounds, 0.61% hits;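 active = viability gain under doxorubicin at or above a set limit, the compound median plus 3 SD, cut at about 4.7% in these data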;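 also: MRP-1 overexpressing cells given doxorubicin 25 µM after compound pretreatment; 18-22 h compound pretreatment then 72 h with doxorubicin before readout; 0% = doxorubicin-only wells and 100% = vehicle-treated cells without doxorubicin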
Smad3 FoxH1 inh: blocks human Smad3 binding to FoxH1 peptide; P84022; TR-FRET Smad3/Dy647-FoxH1 peptide binding, europium anti-His; inhibition, % at 25 µM; 88,000 compounds, 0.29% hits; AID 630;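 active = compounds that reduce the energy-transfer binding signal between the protein and its labelled peptide by more than half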;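 also: 0% = Smad3 plus labelled peptide maximal FRET and 100% = peptide-only background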
Target sequence (P84022 whole entry, looked up): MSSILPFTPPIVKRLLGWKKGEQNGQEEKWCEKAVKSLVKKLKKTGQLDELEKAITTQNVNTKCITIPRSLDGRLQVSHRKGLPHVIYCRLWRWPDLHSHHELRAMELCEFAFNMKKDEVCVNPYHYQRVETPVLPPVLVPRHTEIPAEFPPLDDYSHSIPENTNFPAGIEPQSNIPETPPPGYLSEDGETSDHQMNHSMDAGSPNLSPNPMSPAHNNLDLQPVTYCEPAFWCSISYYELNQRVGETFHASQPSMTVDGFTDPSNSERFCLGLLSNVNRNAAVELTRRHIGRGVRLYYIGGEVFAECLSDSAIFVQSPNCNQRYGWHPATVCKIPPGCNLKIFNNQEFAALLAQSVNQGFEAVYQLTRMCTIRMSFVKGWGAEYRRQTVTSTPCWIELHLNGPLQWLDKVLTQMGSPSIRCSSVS
ERa SRC1 pot: enhances coactivator binding to human estrogen receptor alpha; TR-FRET ERalpha-LBD/SRC-Cy5 coactivator binding, 2 h; 100 = basal binding, no effect; P03372; 86,000 compounds, 1.3% hits; coactivator binding (% of control), % at 25.6 µM; AID 639; in the data active = activity above about 200%;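 also: binding measured in presence of low estradiol as agonist stimulus; 0% = peptide alone without receptor and 100% = receptor with peptide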
ERb coact inh: blocks coactivator binding to human estrogen receptor beta. Q92731. TR-FRET ER-beta LBD / SRC1-Cy5 peptide binding; receptor agonist-loaded with 1 µM estradiol. inhibition, % at 25.6 µM. 86,000 compounds, 1.3% hits;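 active = compounds whose percent inhibition of the receptor-coactivator binding signal exceeds about 50% in the single-dose screen, limit read from the data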;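 also: 0% = receptor plus peptide wells without compound and 100% = peptide-only wells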
ERa coact inh: ER-alpha (human) coactivator binding inhibition | AID 629 | TR-FRET ER-alpha LBD / SRC-1 peptide, estradiol-bound | inhibition, % at 25.6 µM | P03372 | 86,000 compounds, 1.7% hits; in the data active = inhibition above about 50%;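 also: 0% = receptor plus peptide control and 100% = peptide only without receptor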
* marks the source's active call; other numbers are inactive results; nt = no result shown; [ ] = dose if it differs, or a comment. An excerpt weighted towards active compounds, which were near 2.8% of everything screened.

SMILES	MRP reversal	MRP-1 activ	Smad3 FoxH1 inh	ERa SRC1 pot	ERb coact inh	ERa coact inh
CCOC(=O)c1sc(=NC(=O)c2ccc(S(=O)(=O)N3CCOCC3)cc2)n(C)c1C	10	nt	-1	166	7	8
CCc1ccc(CCC(=O)Nc2ccc(OC)cc2)o1	0	-4	4	98	-20	-33
Cc1nc2sccn2c1-c1nc(C2CC2)c(C(=O)c2ccc3c(c2)NC(=O)CO3)s1	-5	nt	-8	67	53*[fluorescence artefact?]	61*
CC1(C)O[C@@H]2C[C@H]3[C@@H]4C[C@H](F)C5=CC(=O)CC[C@]5(C)[C@H]4[C@@H](O)C[C@]3(C)[C@]2(C(=O)CO)O1	-4	5.2*	-2	104	-6	-9
COC1=C(c2ccccc2)C(=O)c2ccccc2C1=O	nt	-5	nt	nt	nt	nt
NC(=O)N/N=C1\CC[C@H](O)C[C@@H]1CC(=O)O	nt	nt	-7	nt	nt	nt
O=C(Nc1cccc(-c2nc3ccccc3[nH]2)c1)c1cccc(NC(=O)c2ccco2)c1	0	-2	-5	193	68*[fluorescence artefact?]	70*[fluorescence artefact?]
COc1ccc(NC(=O)CN(C)C(=O)c2ccc(C)s2)cc1	14	-1	15	87	-6	5
COc1cccc2c1C(=O)c1c(O)c3c(c(O)c1C2=O)C[C@@](O)(C(=O)CO)C[C@H]3O[C@H]1C[C@@H](N)[C@H](O)[C@@H](C)O1.[W]	nt	nt	10	nt	nt	nt
Cc1ccc(/C=C2\SC(=S)N(CCCC(=O)Nc3ccccn3)C2=O)cc1	nt	6.8*	nt	nt	nt	nt
COc1ccc(NC(=O)CCCN2C(=O)/C(=C\c3ccco3)SC2=S)cc1	nt	-5	nt	nt	nt	nt
Cc1cc(O)c(-c2cc(O)c(C)cc2O)cc1O	nt	nt	83*	nt	nt	nt
CC(C)c1ccc(O)c(O)c(=O)c1 (tested in a mixture with another compound)	nt	nt	16	nt	nt	nt
COc1ccc2c(Cl)c(C(=O)NCCCn3ccnc3)sc2c1	79*	-3	1	129	-1	-12
COc1cc2nc(N3CCNCC3)nc(N)c2cc1OC	1	-2	6	89	-8	87*[fluorescence artefact?]
CSc1ncc(Cl)c(C(=O)Nc2nnc(SC)s2)n1	1	9.1*	-1	119	-5	-3
N#C[C@H]1CN[C@H](N)N[C@@H]1N	nt	nt	-15	nt	nt	nt
COCCn1c(SCC(=O)Nc2sc(C)c(C)c2C#N)nnc1-c1ccc(OC)cc1	-7	-3	-8	125	-6	-5
C(CCc1nnc2c(n1)CCCC2)Cc1nnc2c(n1)CCCC2	nt	nt	-3	nt	nt	nt
Cc1ccc(C)c(SCC(=O)OCC(=O)c2ccco2)c1	0	-3	7	70	63*	65*
COc1ccc(CN2CC(C(=O)NCCCN3CCCCCC3)CC2=O)cc1 (stereo not given)	9	0	14	203*[fluorescence artefact?]	22	25
COc1cccc(-c2nc(Oc3cc(C)cc(C)c3)c3ccccc3n2)c1O	nt	-5	nt	nt	nt	nt
O=C(Nc1ccc2c(c1)OCO2)C1Cc2ccccc2CN1S(=O)(=O)c1cccs1 (stereo not given)	24	-2	-6	60	41	79*[fluorescence artefact?]
COc1ccccc1N1CSC2=C(C#N)C(c3ccc(SC)cc3)CC(=O)N2C1 (stereo not given)	-7	-5	7	45	61*[fluorescence artefact?]	64*[fluorescence artefact?]
O=C(O)C1Nc2c(O)cccc2C2C=CCC12 (stereo not given)	0	-5	40	-6	99*[fluorescence artefact?]	99*[fluorescence artefact?]
SMILES	MRP reversal	MRP-1 activ	Smad3 FoxH1 inh	ERa SRC1 pot	ERb coact inh	ERa coact inh
CC(=O)[C@]1(O)CC[C@@H]2[C@H]3C[C@@H](C)C4=CC(=O)CC[C@@]4(C)[C@@H]3[C@@H](O)C[C@]21C	nt	nt	34	nt	nt	nt
CC(O/N=C\c1ccccc1O)C(=O)Nc1ccccc1C(=O)N1CCOCC1 (stereo not given)	nt	-3	nt	nt	nt	nt
Cc1ccc(-n2nnnc2SCC(=O)Nc2ccc3c(c2)COC3=O)cc1C	-9	-5	-35	150	48	73*
Cc1cc(/C=C2\SC(=S)NC2=O)c(C)n1C	nt	5.5*	nt	nt	nt	nt
CC(=C1C(=O)c2ccccc2C1=O)N1CCN(Cc2ccccc2)CC1	-2	-1	0	714*[fluorescence artefact?]	-2	0
COc1ccc(-c2csc(-c3cc4ccccc4oc3=N)n2)cc1	nt	1	nt	nt	nt	nt
C(=Nc1ccc2c(c1)Cc1ccccc1-2)c1ccccn1	nt	nt	2	nt	nt	nt
O=C(Cn1cnc2c(cnn2-c2ccc(F)cc2)c1=O)NCC1CCCO1 (stereo not given)	6	0	-6	200*	-5	1
O=C(O)c1ccc([N+](=O)[O-])c(P(=O)(O)O)c1	nt	nt	-2	nt	nt	nt
c1ccc2c(c1)nnn2CN1CCOCC1	nt	nt	12	nt	nt	nt
